In PubChem BioAssay one finds inhibition data, which are given here for 39 compounds.

Unmarked numbers belong to inactive results. How the calls were made is not given here.

By inhibition is commonly meant the percentage by which the read-out fell short of the control.

For this experiment, the target named is Pantothenate synthetase (Mycobacterium tuberculosis (strain ATCC 25618 / H37Rv)) (UniProt P9WIL5). The experiment in a line: Coupled enzyme confirmation of inhibitors against recombinant Mtb PanC (AID 375).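 Further: 0% = full reaction with vehicle and 100% = no enzyme background.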 The settings on record: coupled enzyme assay; at 10 µM, hits give high values.
Sequence of Pantothenate synthetase (Mycobacterium tuberculosis (strain ATCC 25618 / H37Rv)) (P9WIL5 whole entry, looked up): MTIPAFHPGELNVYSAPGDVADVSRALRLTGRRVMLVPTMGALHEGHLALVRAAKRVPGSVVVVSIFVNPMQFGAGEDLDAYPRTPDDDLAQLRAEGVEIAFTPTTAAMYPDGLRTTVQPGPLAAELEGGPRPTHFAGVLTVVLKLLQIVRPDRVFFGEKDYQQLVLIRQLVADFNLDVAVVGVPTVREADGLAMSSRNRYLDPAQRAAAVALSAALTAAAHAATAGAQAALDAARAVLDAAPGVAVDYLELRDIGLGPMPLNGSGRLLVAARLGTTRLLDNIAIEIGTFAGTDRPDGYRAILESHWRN
For the compound `CC(C)CCNC(=O)NC(=O)COc1ccccc1C#N`, the inhibition is 4%.
Consider `O=C(CCC(=O)c1cccs1)NCc1ccccc1`, for which the inhibition was 0%.
To `CCn1cc(C2Nc3ccccc3C(=O)N2O)c(C)n1` (centres undefined) belongs 0%; to `O=C(CCc1nc2ccccc2s1)OCC(=O)N1CCN(C(=O)c2ccco2)CC1`, 4%.
As to `CCc1ccc(C(=O)NC2CCCCC2)s1`, the inhibition was 0%.
`O=S(=O)(NCc1cccnc1)c1cccc2nsnc12`: the inhibition was 12%.
With `COc1ccccc1-c1cn[nH]c(=S)n1`, the inhibition is 11%.
For `COc1ccc(CCNC(=O)C2CC(=O)N(c3ccccc3)C2)cc1OC` (centres undefined), the inhibition is 0%.
On to `Cc1ccccc1CN1CCN(CC(=O)NCc2ccco2)C1=O`, for which the inhibition is 0%.
To `Cc1nc(-c2coc3cc(OCC(=O)O)ccc3c2=O)cs1` belongs 0%.
`Cn1c(COc2ccc(Cl)cc2)nnc1SCC(=O)NC1CCCCC1`: the inhibition was 0%.
Regarding `O=c1c2ccccc2nc(SCc2nc(-c3ccccc3)no2)n1-c1ccc(F)cc1`, the inhibition is 0%.
For `COc1ccc(N(C(=O)c2ccco2)S(=O)(=O)c2cc(OC)ccc2OC)cc1`, the inhibition is 0%.
For `CCOc1cc(S(=O)(=O)N2CCC(Cc3ccccc3)CC2)c(OCC)cc1-n1cnnn1`, the inhibition is 7%.
As for `O=C(O)c1cccn2c(=O)c3ccccc3nc12`, the inhibition is 0%.
As to `Cc1onc(-c2ccccc2)c1C(=O)NCc1cccnc1`, the inhibition was 10%.
In the case of `O=C(Nc1nc(-c2ccccc2)cs1)C1CCCO1` (centres undefined), the inhibition is 3%.
The result for `O=C(COc1ncnc2ccccc12)NCc1ccc2c(c1)OCO2` reads 0%; that for `CNC(=O)CN(c1cc(C)ccc1OC)S(=O)(=O)c1ccc(C)cc1`, 3%.
To `CC(N)C12CC3CC(C1)CC(C(C)N)(C3)C2` (centres undefined) belongs 0%; to `CC(=O)Nc1ccc(OC(=O)c2cccs2)cc1`, 0%.
In the case of `CCn1cnc2sc(C(=O)Nc3ccc4c(c3)OCO4)c(C)c2c1=O`, the inhibition was 4%.
Take `Cc1cccc(Nc2nc3c(c(=O)n(C)c(=O)n3C)n2Cc2ccccc2)c1`: the inhibition was 5%.
To `O=P(O)(O)c1ccccc1OCCOCCOc1ccccc1P(=O)(O)O` belongs 4%; to `Brc1ccc2[nH]ncc2c1`, 10%; to `CCC1=C(C(=O)OC)C(c2cc(OC)ccc2OC)C(C#N)=C(N)O1` (centres undefined), 8%.
Consider `CCc1nc(N)nc(N)c1-c1ccc(Cl)cc1`, for which the inhibition is 0%.
As to `O=c1c2cc3ccccc3n2cnn1Cc1ccccc1F`, the inhibition was 0%.
The result for `CC(C)NC(=O)c1ccccc1NC(=O)c1ccccc1N(C)S(C)(=O)=O` reads 4%; that for `Cn1c(SCC(=O)N2CCOCC2)nnc1-c1cccc(NC(=O)c2ccccc2F)c1`, 0%; that for `Cc1nc2ccc(NC(=O)N3CCC(c4ccccc4)C3)cc2nc1C` (centres undefined), 0%.
As for `C[C@H](NC(=O)OC(C)(C)C)C(=O)NCC1CCC(C(=O)O)CC1` (some centres undefined), the inhibition is 0%.
Regarding `CCCCNc1cc(C(=O)O)cc(S(N)(=O)=O)c1Oc1ccccc1`, the inhibition was 3%.
On to `O=C(O)C1CC(=O)N(c2ccc(OCc3ccccc3Cl)cc2)C1` (centres undefined), for which the inhibition is 0%.
To `Cc1cc(C)nc(N2CCCC(C(=O)Nc3ccc4c(c3)OCO4)C2)n1` (centres undefined) belongs 0%; to `CC(=O)N1CCc2cc(S(=O)(=O)CCC(=O)N3CCN(c4ccccn4)CC3)ccc21`, 11%.
Consider `O=C(OCCN1C(=O)c2ccccc2C1=O)c1ccc(S(=O)(=O)N2CCCCCC2)cc1`, for which the inhibition is 0%.
For the compound `CC(CCC(=O)Nc1nncs1)C(=O)O` (centres undefined), the inhibition is 1%.
Take `CCN(C(C)=O)c1nnc(CSc2nc3ccccc3s2)s1`: the inhibition was 5%.
